PubChem BioAssay (NCATS)
Inconclusive results are not listed. Entries that show only a call come without a potency. Activity calls are given as the source filed them. Calls come from the whole dose curve; as a rule, active = well fitted inhibition curve with a large enough effect; inconclusive = small, poorly fitted or top-dose-only effect; inactive = no such curve, though single readings can be large or run the other way.

system: Zika virus NS2B-NS3 protease (unlinked); experiment: Optimization of GU AMC qHTS for Zika virus inhibitors: Unlinked NS2B-NS3 protease assay (AID 1347151); details: recombinant ZIKV NS2B-NS3 protease, fluorogenic AMC substrate; series mostly up to 52.5 µM; note: nearly all actives have a fitted effect of over 80% in size
Description: Avindra Nath, Ph.D., National Institute of Neurological Disorders and Stroke (NINDS), Bethesda, MD
Radhakrishnan Padmanabhan, Ph.D., Georgetown University (GU), Washington D.C.
Zika Virus causes congenital defects, including microcephaly and is associated with Guillain-Barre syndrome, eningoencephalitis and myelitis in infected adult. […] Using a target-based approach, we hope to establish a screening paradigm to uncover novel, cell-active NS2B-NS3 protease (Zika Virus) specific inhibitors from NCATS' collection of small molecules using qHTS.
Early Translation Branch (ETB)
National Center for Advancing Translational Sciences (NCATS), Rockville, MD
National Institute of Health (NIH), Bethesda, Maryland
Padmanabhan lab provided the NS2B hydrophilic domain and NS3 protease domain in a noncovalent complex used for the unlinked assay. Control compound aprotinin is obtained from Thermo Scientific (#78432; Waltham, Massachusetts). NS2B-NS3 AMC substrate (Bz-Nle-Lys-Arg-Arg-AMC; Nle-KRR-AMC) purchased from Bachem (#I-1995; Torrance, CA). Ac-VKTGKR-AMC purchased from Genscript or Bachem, Ac-FAAGKR-AMC purchased from Genscript, Ac-GLVKRR-AMC purchased from Genscript, Ac-LKKR-AMC purchased from Genscript.
GU AMC unlinked NS2B-NS3 protease qHTS protocol:
Briefly, 3 microL of Zika virus unlinked NS2B-NS3 protease (25 nM for linked final concentration), in assay buffer (10 mM Tris-HCl pH 8.0 with 0.01% Tween 20) was dispensed into a 1,536-well solid-bottom black plate (Greiner Bio One, Monroe, NC). Twenty-three nL of compounds (final concentration range 7.28 nM to 114 microM) or control Aprotinin (final concentration range 3.47 nM to 114 microM) were transferred via Wako Pin-tool (Wako Automation, Richmond, VA). […] Plates were then read immediately on a ViewLux High-throughput CCD imager (PerkinElmer, Waltham, MA) equipped with standard UV fluorescence optics (340(30) nm excitation, 450(20) nm emission) then incubated (room temperature, protected from light) for 15 minutes (~20% conversion). The change in fluorescence intensity over the 15-minute reaction period was normalized against no-inhibitor and no-enzyme controls and the resulting percent inhibition data were fitted to a 4-parameter Hill equation. Aprotinin was used as the intraplate control.
Potency is the fitted concentration of half-maximal effect.

Compound | Potency
CCCCOc1cc(CC2CNC(=O)N2)ccc1OC (stereo not given) | inactive
Cc1nc2c(OCc3ccccc3)cccn2c1CC#N | inactive
N[C@H](C(=O)O)[C@H](O)C(=O)O | inactive
Nc1ncnc2c1nc(Br)n2C1OC2COP(=O)(O)O[C@@H]2C1O (stereo not given in full) | inactive
CCCCCCCCCCCCCCC[C@H](O)[C@H](N)CO | inactive
N[C@H]1CONC1=O | inactive
Nc1ncnc2c1ncn2C1CCCO1 (stereo not given) | inactive
CN(C)S(=O)(=O)c1ccc2c(c1)/C(=C/c1cc3c([nH]1)CCCC3)C(=O)N2 | inactive
Oc1ccc(/C=C/c2ccc(/C=C/c3ccc(O)cc3)c(Br)c2)cc1 | inactive
CC(C)C[C@H](NC(=O)[C@H](O)[C@H](N)Cc1ccccc1)C(=O)O | inactive
C[C@](Cc1ccc(O)c(O)c1)(NN)C(=O)O | inactive
CC[C@H](NC(=O)c1c(C)c(-c2ccccc2)nc2ccccc12)c1ccccc1 | inactive
COc1cc(CC(=O)O)ccc1O | inactive
O=C(O)C1=CCCNC1 | inactive
c1ccc(CN2CCC3(CCCc4ccccc43)CC2)cc1 | inactive
Cc1nc(N=Nc2cc(S(=O)(=O)O)c3cc([N+](=O)[O-])cc(S(=O)(=O)O)c3c2)c(COP(=O)(O)O)c(C=O)c1O | 26.7 µM (active)
CC(C)(C)c1ccc(/C=C/C(=O)Nc2ccc3c(c2)OCCO3)cc1 | inactive
CN1CCc2cc(Cl)c(O)cc2[C@@H](c2ccccc2)C1 | inactive
CNC(=O)c1cc2c(cn1)[nH]c1ccccc12 | 26.7 µM (active)
CC1=C(C(=O)O)N2C(=O)[C@@H](NC(=O)C(N)C3=CCC=CC3)[C@H]2SC1 (stereo not given in full) | inactive

Compound | Potency
CCN(CC)CCCCCCCCOC(=O)c1cc(OC)c(OC)c(OC)c1 | inactive
CC(=O)NNC(=O)N1Cc2ccccc2Oc2ccc(Cl)cc21 | inactive
CCCCC[C@H](CC(=O)NO)C(=O)N[C@H](C(=O)N1CCC[C@H]1CO)C(C)C | inactive
O=C(O)C1CCNCC1 | inactive
CNc1cc(NS(=O)(=O)c2ccc(N)cc2)nc(NC)n1 | inactive
NCCNS(=O)(=O)c1cccc2c(Cl)cccc12 | inactive
[N-]=[N+]=Nc1ccc(C(=O)CSC[C@H](NC(=O)CC[C@H](N)C(=O)O)C(=O)NCC(=O)O)cc1 | 7.52 µM (active)
Cn1c(=O)[nH]c2ncn(C)c2c1=O | inactive
c1ccc2c(c1)CC(N1CCN(c3cccc4c3OCCO4)CC1)C2 | inactive
NC(=O)c1cc[n+](CC2=C(C(=O)O)N3C(=O)[C@@H](NC(=O)[C@@H](c4ccccc4)S(=O)(=O)[O-])[C@H]3SC2)cc1 | inactive
NC[C@@H]1O[C@H](c2ccccc2)Cc2c1ccc(O)c2O | inactive
CCCCCCCCCCCCCCSCC(=O)O | 11.9 µM (active)
O=c1[nH]c(=O)c2nc3ccccc3nc2[nH]1 | 26.7 µM (active)
C=CCN1CCc2cc(O)c(O)cc2C(c2ccccc2)C1 (stereo not given) | inactive
Cc1nc(N=Nc2ccc(S(=O)(=O)O)cc2S(=O)(=O)O)c(COP(=O)(O)O)c(C=O)c1O | inactive
COc1ccc2c(c1)c(CC(=O)O)c(C)n2C(=O)c1ccccc1 | inactive
C[C@H]1CC2C3CCC4=CC(=O)C=C[C@]4(C)[C@@]3(Cl)[C@@H](O)C[C@]2(C)[C@@]1(O)C(=O)CO (stereo not given in full) | inactive
COc1ccc(C(=O)NCc2cccnc2)cc1C(=O)NCc1cccnc1 | inactive
CN(C)CCCc1cc(C(=O)Nc2ccc(-c3ccncc3)cc2)ccc1O | inactive
Nc1ncnc2c1nc(Sc1ccc(Cl)cc1)n2[C@H]1OC2COP(=O)(O)O[C@@H]2C1O (stereo not given in full) | inactive
